Screens as filed in PubChem BioAssay.
TIM10 inh: growth inhibitors of isogenic TIM10 control yeast, primary screen, counter-screen for tim10-1 yeast inhibitor project, luminescence, uHTS; S. cerevisiae TIM10 strain growth, BacTiter-Glo luminescence, 24 h; inhibition, % at 10 µM; hit rate 1.4% among 330,000; AID 463195, 2010;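 active means inhibition of 40% or more at the single tested concentration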;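 further: wild-type TIM10 isogenic control strain grown at permissive 25 °C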
tim23-1 inh: growth inhibitors of tim23-1 mutant yeast, primary screen, luminescence, uHTS; inhibition, % at 20 µM; S. cerevisiae tim23-1 growth, BacTiter-Glo luminescence, 24 h; AID 463212, 2010; hit rate 1.3% among 330,000;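 active means growth inhibition of the mutant yeast at or above 50%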;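 further: temperature-sensitive mutant grown at 25 °C; plate controls were DMSO-treated mutant yeast for no effect and medium wells lacking yeast for full effect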
tim10-1 inh: growth inhibitors of tim10-1 mutant yeast, primary screen, luminescence, uHTS | inhibition, % at 20 µM | S. cerevisiae tim10-1 ts strain growth, BacTiter-Glo, 24 h | hit rate 2.2% among 330,000;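 active means inhibition of at least 40%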;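 further: mutant grown at 25 °C; 0% = DMSO wells with yeast and 100% = wells holding no yeast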
PfHsp90 set2: growth inhibition of PfHsp90-expressing yeast, primary screen, antimalarial PfHsp90 inhibitor project, S. cerevisiae, BacTiter-Glo luminescence, single point, set 2; BacTiter-Glo ATP, 48 h; yeast lacking PDR1 and PDR3 efflux regulators; inhibition, % at 9.4 µM; AID 504621, 2011; hit rate 0.32% among 310,000;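 active means every replicate shows inhibition above about 80%, whatever the replicate mean, limit read from the data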;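 further: 0% = DMSO neutral controls and 100% = 20 µM radicicol positive controls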
SKKanGAS inh: S. pyogenes SKKanGAS growth inhibitors in kanamycin, primary screen, streptokinase expression inhibitor project, SKKanGAS strain, BacTiter-Glo luminescence. inhibition, % at 7.5 µM. AID 1662, 2009. 6 h. hit rate 1.3% among 300,000;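 active means mean replicate score, as percent of positive control median, at least 50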;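 further: strain carries kanamycin resistance gene driven by streptokinase promoter and grows in 40 µg/ml kanamycin; loss of luminescence reflects streptokinase promoter inhibition or plain growth inhibition; 0% = median of DMSO wells and 100% = positive control at its reference dose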
EBI2 block: EBI2 receptor antagonists, beta-arrestin recruitment, primary screen, cell-based, luminescence, 7a,25-OHC stimulation, uHTS; 7a,25-OHC stimulated; inhibition, % at 5 µM; AID 651636, 2012; hit rate 0.81% among 360,000; in the data active means inhibition above about 38%;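 further: enzyme fragment complementation signal reports receptor beta-arrestin coupling in cells; 0% = agonist plus DMSO wells and 100% = wells without agonist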
Target sequence (P32249 whole entry, looked up, the tested form may be a part): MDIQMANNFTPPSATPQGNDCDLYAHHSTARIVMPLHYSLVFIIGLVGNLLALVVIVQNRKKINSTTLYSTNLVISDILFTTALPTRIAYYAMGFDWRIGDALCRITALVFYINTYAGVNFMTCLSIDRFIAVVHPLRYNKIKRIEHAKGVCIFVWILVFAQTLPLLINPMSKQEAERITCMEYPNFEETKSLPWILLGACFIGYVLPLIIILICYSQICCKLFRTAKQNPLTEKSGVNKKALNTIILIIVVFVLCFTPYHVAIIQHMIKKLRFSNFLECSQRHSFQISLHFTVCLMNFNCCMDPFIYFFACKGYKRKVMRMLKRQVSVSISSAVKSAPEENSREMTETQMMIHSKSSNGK
TIM10 conf: growth inhibitors of wild-type TIM10 yeast, confirmation, counter-screen for tim10-1 synthetic lethality project, single concentration, luminescence, S. cerevisiae. shares compounds with TIM10 inh. S. cerevisiae tim10 strain growth, BacTiter-Glo luminescence, 24 h. inhibition, % at 10 µM. hit rate 63% among 4,600. AID 463215, 2010;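 active means inhibition of yeast growth at or above a set limit in either of two replicates at 10 µM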;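 further: this counterscreen used the strain with wild-type TIM10; 0% = yeast with DMSO and 100% = medium wells lacking yeast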
An asterisk follows results filed as active; · = no result given. In the library only some 4.7% were active in any assay of this set; here they are far more common.

SMILES	TIM10 inh	tim23-1 inh	tim10-1 inh	PfHsp90 set2	SKKanGAS inh	EBI2 block	TIM10 conf
CN(C)c1cccc(NC(=O)c2cccc3c(-c4ccc(F)c(F)c4)coc23)c1	·	·	·	·	·	2.3	·
O=C(N/N=C/c1ccc([N+](=O)[O-])cc1)c1cc(C2CC2)[nH]n1	51.3*	23.4	35.9	-15.5	7.2	-13.9	56.0*
Clc1ccc2c(c1)C(N1CCNCC1)Cc1ccccc1S2 (configuration not stated)	47.8*	3.6	22.0	-0.3	16.8	-20.5	-39.5
O=C(CC(O)c1ccccc1)Nc1ccccn1 (configuration not stated)	·	·	·	-63.8	·	-6.4	·
CC(C)CC(=O)N1CCN(S(=O)(=O)c2ccccc2)CC1	7.0	2.1	14.3	·	-14.0	-5.2	·
c1ccc(C2CCC(N3CCNCC3)CC2)cc1 (configuration not stated)	6.4	-0.1	3.2	12.3	-2.4	0.3	·
CC(C)(C)[C@H]1CCC(=O)N([C@H](CSc2ccc(Br)cc2)Cc2ccccc2)CC1	5.9	13.0	8.7	10.1	·	20.6	·
Cc1ccc(S(=O)(=O)Cc2cc(F)c([N+](=O)[O-])cc2[N+](=O)[O-])cc1	89.0*	-8.4	29.2	73.3	6.2	-12.2	68.4*
N#CC1(NC(=O)CSc2nnc3n2CCCCC3)CCCCC1	80.9*	-4.6	-2.5	9.0	·	-13.1	7.0
O=S(=O)(c1ccc(-c2csc(-c3cccnc3)n2)cc1)N1CCCCC1	48.2*	20.7	37.1	·	4.9	20.9	27.9
CCN(C(=O)COC(=O)c1cccc(NS(=O)(=O)c2ccc(F)c(F)c2)c1)C1CCS(=O)(=O)C1 (configuration not stated)	0.9	-1.3	-8.1	·	-1.8	·	·
O=C(NC1CCCCC1)c1nc(-c2c(F)cccc2F)oc1-c1ccccc1	·	·	·	·	·	-70.7	·
CN(CC(=O)Nc1ccc(OC(F)(F)F)cc1)C(=O)/C=C/c1cc2c(cc1[N+](=O)[O-])OCO2	-3.8	9.2	-26.4	15.8	·	3.2	·
N#C/C(=C\c1ccc(C#N)cc1)C(=O)N1CCCC1	50.4*	47.5	38.3	·	-3.1	-4.6	33.6*
COc1cccc(/C=N/NC(=O)c2cnccn2)c1O	95.2*	33.9	-0.4	-19.5	5.0	8.3	11.9
COc1cccc(NC(=S)Nc2ccc(Br)cc2Cl)c1	21.4	27.0	-9.5	2.3	-14.7	0.6	·
COC(=O)CSc1nnc([C@H](Cc2ccccc2)NC(=O)OC(C)(C)C)o1	-5.2	19.0	15.9	-4.6	1.6	-1.2	·
Cc1cccc(OC(=O)c2ccc3c(=O)n4c(nc3c2)CCC4)c1	·	·	·	·	·	-6.8	·
O=c1c(Cl)c(N/N=C/c2ccc(Br)cc2)cnn1-c1ccccc1	40.3*	35.8	22.9	-43.9	13.2	12.9	-3.9
O/N=C\c1cccn1-c1ccc(Br)cc1	12.0	16.0	14.9	·	3.0	-1.6	·
Cc1ccc(N/N=C(\C#N)C(N)=S)cc1C	42.2*	30.3	37.7	-22.4	-3.3	6.8	25.9
Cc1nc2sccn2c1P(c1c(C)nc2sccn12)c1c(C)nc2sccn12	0.6	-0.9	0.1	-9.0	0.3	2.5	·
O=c1c2ccccc2sn1-c1ccc(F)cc1	55.3*	35.2	30.3	7.3	·	11.8	64.5*
CCN(CC)CCNC(=O)C(=O)Nc1cc2c3c(c1)CCC(=O)N3CCC2	1.6	0.9	-11.2	-0.6	0.2	-20.6	·
